In ChEMBL document CHEMBL3988442, “University of Dundee, Small-Polar-MMV Screening Library” (2021):
Among all 38,000 compounds or so, about 1,200 (3.2%) showed an effect of 50% or more. The median lay at about -58%. Many of the other results were omitted from the sample, so strong results are more common in it than they were.

These compounds were tested on Plasmodium falciparum (assay: Calibr Malaria Delayed Death Assay SOP). Conditions: concentration 4.99e-06 (unit not given; other assays of the set use mol/L).
Format: functional, organism-based
Set-up: scale not given: in the data most compounds retested in dose-response had high values

Row | Compound | Percent Effect [%]
1 | c1ccc(COC2CCN(Cc3cc4n(n3)CCCNC4)CC2)nc1 | -20.17
2 | c1ccc(-c2cc(CN3C[C@@H]4CC[C@H](C3)N(CC3CC3)C4)on2)cc1 | 16.35
3 | O=C(NC1CC2(CCN(CCO)CC2)c2ccccc21)c1ccncc1.O=C(O)C(F)(F)F.O=C(O)C(F)(F)F (centres undefined) | -81.16
4 | Cc1ccc(CNCCC(O)(c2nccn2C)C(F)(F)F)o1 (centres undefined) | 72.37
5 | CCN1CCc2[nH]cnc2C12CCN(C(=O)CCc1cccs1)CC2 | -14.54
6 | CCC(C)NC(=O)c1cccc(CNCc2csc(C(C)C)n2)c1 (centres undefined) | 46.44
7 | CCNC(=O)C1CCCN(C(=O)Nc2ccc3c(c2)CCCN3C)C1 (centres undefined) | 9.496
8 | CCN(CC)C(=O)COc1ccnc2cc(OC)ccc12 | -91.77
9 | CCOCCCNC(=O)Cc1cccc(F)c1 | -98.72
10 | NC(=O)C1CCC(NC(=O)COc2ccc(Cl)c(Cl)c2)CC1 (centres undefined) | 13.16
11 | CC(=O)Nc1ccc(CNc2cccc(CS(C)(=O)=O)c2)cc1 | -47.89
12 | CN(C(=O)c1cccnc1)C1CCCN(CCc2ccccc2)C1 (centres undefined) | -66.95
13 | Cc1ccnc(N2CCCC(c3nncn3C3CC3)C2)n1 (centres undefined) | -51.92
14 | CS(=O)(=O)N1C[C@@H]2CC[C@H](C1)N(C/C=C/c1ccc(F)cc1)C2 | -47.28
15 | Cc1cccc(CN2CC3(CCN(C(=O)C4CC4)CC3)OCC2=O)n1 | -86.74
16 | CC(C)S(=O)(=O)NCC(Cc1cccc(F)c1)N1CCNC1=O (centres undefined) | -68.63
17 | CN1CCN(C)C2(CCN(Cc3ccc(C4CCCCO4)o3)CC2)C1 (centres undefined) | -149.2
18 | COc1ccccc1CC(C)CC(=O)NC(C)C (centres undefined) | -116.6
19 | Cc1ccc2c(c1)C(N(C)C)CC21CCN(CCO)CC1.O=C(O)C(F)(F)F.O=C(O)C(F)(F)F (centres undefined) | 74.01
20 | CCOc1ccc(Br)cc1S(=O)(=O)N(CC)Cc1ccc(N(C)C)cc1 | -41.17
21 | CCCS(=O)(=O)N1CC[C@@H]2[C@@H]1CC(=O)N2Cc1csc(C)n1 | -243.1
22 | CN(Cc1ncc[nH]1)c1nc(-c2ccccn2)nc2c1CCNCC2 | 54.09
23 | COc1ccc(C)nc1NC(=O)CCc1c(C)nn(C)c1C | -87.92
24 | CN(C)[C@@H]1CCN(C(=O)c2ccccn2)[C@H]1Cc1ccncc1 | -71
25 | COCCN(Cc1ccccc1Cl)c1nc(CCN)nc2ccccc12 | 89.02
26 | COc1ccc(CNC(C)c2cccc(Cl)c2)c(OC)c1OC (centres undefined) | 42.06
27 | Cc1ccc(Cl)c(C)c1NC(=O)N1CCCN(Cc2ccccn2)CC1 | -12.1
28 | Cc1cccc(NC(=O)CN(C)C(=O)c2scnc2C)n1 | -36.36
29 | O=C(Nc1nccs1)C1CCCN1Cc1ccccn1 (centres undefined) | 93.51
